# The list is not random: actives were taken first. Their share in the collection is about 2.7%.
# TGFb SMAD3 inh = qHTS for Inhibitors of TGF-b | HepG2 CAGA-GFP TGF-b/SMAD3 reporter, GFP fluorescence, 18 h; TGF-beta stimulated, 500 pg/mL final | Potency, µM (top dose mostly 46.1 µM), for inactives: at the top dose activity, negative = inhibition, actives largely listed as inhibitors | hit rate 1.2% among 410,000 | AID 588855, 2011; also: % is scaled to controls: 0 for no effect and ±100 for the full control effect; nearly all actives have a fitted effect of over 65% in size
#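 Cell-based qHTS in HEPG2 carrying a CAGA-GFP Smad reporter; compounds added before 500 pg/mL final TGF-beta, 18 h incubation at 37 degrees C, GFP fluorescence quantified per cell by imaging cytometry.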
# S2 tox = Viability Counterscreen for Primary qHTS for Inhibitors of ATXN expression. Potency, µM (series often up to 56.7 µM), actives largely listed as cytotoxic. hit rate 0.49% among 400,000. AID 651635, 2014. S2 cells (HEK-293 line with an ATXN2-luciferase reporter) viability, CellTiter-Fluor protease fluorescence, 24 h; also: nearly all actives have a fitted effect of over 40% in size
# 12-LOX inh = Primary qHTS assay for inhibitors of human arachidonate 12S-lipoxygenase (ALOX12): Round 2. Potency, µM (top dose mostly 108 µM), inactives show top-dose activity change, negative = inhibition, usual class: inhibitors. purified 12hLO, xylenol orange hydroperoxide absorbance. hit rate 1.1% among 580,000. Polyunsaturated fatty acid lipoxygenase ALOX12 (Homo sapiens), P18054; also: % is scaled to controls: 0 for no effect and ±100 for the full control effect
# Target sequence (P18054 whole entry, looked up): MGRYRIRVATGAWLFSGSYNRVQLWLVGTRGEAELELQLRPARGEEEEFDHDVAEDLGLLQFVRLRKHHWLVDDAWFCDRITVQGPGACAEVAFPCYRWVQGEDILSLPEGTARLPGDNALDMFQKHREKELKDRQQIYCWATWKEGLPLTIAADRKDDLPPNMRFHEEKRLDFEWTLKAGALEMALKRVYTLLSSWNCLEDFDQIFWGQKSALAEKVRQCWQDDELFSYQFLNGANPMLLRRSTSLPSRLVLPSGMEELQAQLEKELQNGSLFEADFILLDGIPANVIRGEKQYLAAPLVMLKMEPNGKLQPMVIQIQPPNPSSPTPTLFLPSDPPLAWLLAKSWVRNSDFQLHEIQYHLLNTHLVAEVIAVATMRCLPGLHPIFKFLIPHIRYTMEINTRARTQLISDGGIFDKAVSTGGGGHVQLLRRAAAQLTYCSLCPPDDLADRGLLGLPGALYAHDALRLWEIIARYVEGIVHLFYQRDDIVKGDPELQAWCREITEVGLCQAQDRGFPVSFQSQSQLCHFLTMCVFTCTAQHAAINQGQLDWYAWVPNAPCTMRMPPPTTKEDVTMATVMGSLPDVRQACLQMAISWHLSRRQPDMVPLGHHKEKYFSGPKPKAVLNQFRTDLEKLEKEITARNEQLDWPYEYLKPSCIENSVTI
#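 Purified human 12hLO (150 nM final) in 25 mM Hepes, 0.01% Triton X-100, pH 7.0 was preincubated 15 min at room temperature with compound. Then 40 uM arachidonic acid was added, 30 min. Hydroperoxide was read by Fe-XO absorbance ratio 573/405 nm.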
# ATXN2 expr inh = Primary qHTS for Inhibitors of ATXN expression; hit rate 0.72% among 360,000; HEK-293 ATXN2-luciferase reporter, luminescence, 24 h; AID 1745845, 2022; Potency, µM (top dose mostly 57 µM), without a hit: at the top dose activity change, negative = inhibition, most hits filed as inhibitors; also: % is scaled to controls: 0 for no effect and ±100 for the full control effect; nearly all actives have a fitted effect of over 55% in size
#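 qHTS (up to 57 uM final) was run with 24 h compound exposure of reporter cells at 37 °C. Each well was multiplexed: SteadyGlo luminescence measured ATXN2-luciferase expression after a fluorogenic Gly-Phe-AFC viability readout (25 uM final).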
# HepG2 tox = qHTS for Inhibitors of TGF-b: Cytotox Counterscreen | HepG2 CAGA-GFP viability, ATP luminescence, 18 h | Potency, µM (doses to about 46.1 µM), without a hit: at the highest dose activity change, negative = cytotoxicity, usual class: cytotoxic | hit rate 0.76% among 410,000 | AID 588856, 2011
#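 HepG2 CAGA-GFP cells (1000/well, DMEM with 1% FBS) received compound, then TGF-beta at 500 pg/mL final, and were incubated 18 hours at 37 degrees C. Viability was read by CellTiter-Glo luminescence. Media-only wells were set as complete cell-killing and DMSO as no toxicity.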
# An asterisk follows results filed as active; i = inactive; ? = inconclusive; . = not tested or not shown; ! = a repeat was not active; [ ] = another dose, or the depositor's remark. Calls follow the shape of the dose curve; as a rule, active = well fitted curve in the direction sought with a large enough effect; inconclusive = small, poorly fitted or top-dose-only effect, or another doubt; inactive = no such curve, though single readings can be large; an effect the other way counts as inactive or inconclusive. Potency is read from the fitted curve at half-maximal effect.
SMILES,TGFb SMAD3 inh,S2 tox,12-LOX inh,ATXN2 expr inh,HepG2 tox
COC(=O)[C@H]1[C@H](CO)[C@H]2Cn3c(ccc(Br)c3=O)[C@H]2N1Cc1ccccc1Cl,.,.,35.5µM*,.,.
C=CCn1c(-c2cccn(Cc3ccc(Cl)cc3Cl)c2=O)n[nH]c1=S,1.2%,i,44.7µM*,-7.5%,-8.1%
O=C(COc1ccc([N+](=O)[O-])cc1)Nc1cc(S(=O)(=O)N2CCCCC2)ccc1N1CCCCC1,0.3%,i,39.8µM*,-14.3%,0.0%
Cc1cc(C)cc(NC(=S)NCCO)c1,.,.,14.1µM*,.,.
CCN1CCN(c2ccc(Cl)cc2NC(=O)c2ccc(-n3nc(C)cc3C)cc2)CC1,-6.4%,i,313.4%,?,22.4µM*
Cc1cc(C)[n+](C)n1-c1ccccc1,.,.,17.8µM*,.,.
COc1ccc(NC(=O)CCS(=O)(=O)c2ccc3c(c2)NC(=O)C(C)S3)cc1OC (centres undefined),11.0%,i,0.0%,-10.2%,-10.5%
CC(C)C(=O)/C(C#N)=C\c1ccc(OCc2ccccc2F)cc1,.,.,6.4%,.,.
COc1ccc(NC(=O)c2ccccc2SCc2ccc(C#N)cc2)cc1OC,.,.,35.5µM*,.,.
Cc1cc(C)c2c(N)c(C(=O)Nc3ncc(C)s3)sc2n1,0.0%,i,0.0%[57.4 µM],2.51µM*,-53.4%
C#CCN(C[C@@H]1[C@@H](OC(=O)NCc2ccc(OC)c(OC)c2)[C@@H](OC(=O)NCc2ccc(OC)c(OC)c2)Cn2c(=O)ccc(=O)n21)S(=O)(=O)c1ccc(C)cc1,?,20µM*,78.7%,?,-22.8%
O=C(Nc1ncn[nH]1)c1cccc(S(=O)(=O)N2CCCCC2)c1,.,.,-4.8%,.,.
CC(=O)c1cccc(-c2ccnc3c2CC(C(=O)Nc2ccc(Cl)cc2)O3)c1 (centres undefined),-23.4%,?,-7.6%,?,-13.0%
CCOc1ccccc1NS(=O)(=O)c1ccc(-c2cnc(C3CC3)o2)cc1,4.47µM*,i,-4.6%,.,-31.5%
CCCCOC(=O)c1ccc(NC(=O)Cc2coc3ccc(C(C)C)cc23)cc1,11.2µM*,?,-9.1%,?,-38.7%
C=Cc1ccc(Cn2c(C(=O)O)c(CNCc3ccccc3)c3ccc(OC)cc32)cc1,.,.,3.98µM*,.,-50.6%
Cc1ccc(-n2c(CNc3cccc(Cl)c3)n[nH]c2=S)cc1,-9.2%,i,?,-1.7%[11.3 µM],-1.0%
O=C(CN1CCN(CC(=O)N2CCCCCC2)CC1)NCCc1c[nH]c2ccccc12,.,.,14.6%,.,.
CCCCCc1c(-c2ccccc2OC)ncn1CCc1ccccc1OC,.,.,-46.9%,-35.3%,.
CCOC(=O)N1CCN(C/C(Cl)=C/c2ccccc2)CC1,-10.4%,?,2.24µM*,15.4%,3.3%
CN=c1scc(-c2ccccc2F)n1/N=C/c1ccc(O)c(O)c1O,?,i,35.5µM*,34.1%,5.6%
CC(C)CC1C(=O)N(Cc2cn(CC3CCCCC3)nn2)CCS(=O)(=O)N1Cc1ccc(-c2ccc(Cl)c(Cl)c2)cc1 (centres undefined),-28.1%,?,-5.7%,-4.7%,-19.1%
COc1ccc(C(=O)CC2(O)C(=O)Nc3c(Cl)ccc(Cl)c32)cc1 (centres undefined),.,.,-35.4%[57.4 µM],-19.5%,.
O=C(Cn1nnc(-c2ccccc2)n1)Nc1ccc2c(c1)OCO2,-8.2%,i,69.4%,3.8%,-4.6%
Cc1cccc(C(=O)NC(Nc2ccc(Cl)cc2)C(Cl)(Cl)Cl)c1 (centres undefined),.,.,11.1%,.,.
SMILES,TGFb SMAD3 inh,S2 tox,12-LOX inh,ATXN2 expr inh,HepG2 tox
N#Cc1cccc(CN2CC[C@@H]3OCC(=O)N(Cc4ccccc4)[C@H]3CC2)c1,.,.,-5.0%[176 µM],.,.
COc1ccc(OCC(=O)N/N=C/c2cccc3cccnc23)cc1,3.2%,i,420.9%,?,-10.5%
COc1cc(C(=O)Nc2c(C(=O)O)[nH]c3ccc(Br)cc23)cc(OC)c1OC,1.8%,i,39.8µM*,.,-5.4%
c1ccc2c(CCNc3ccc(Nc4ccncc4)cc3)c[nH]c2c1,.,.,-11.5%[57.4 µM],15.3µM*,.
CC(C)=CCc1c2c(c3occ(-c4ccc(O)cc4)c(=O)c3c1O)C=CC(C)(C)O2,7.94µM*,.,?,?,10µM*
O=C(NCc1coc(-c2cccs2)n1)c1ccccc1Br,.,.,5.2%,.,.
CCCCCCCCCCCC1=C(O)C(=O)C=C(O)C1=O,?,i,3.43µM*!,?,-68.3%
COc1ccc(CNC(=O)N2CCN(S(=O)(=O)c3cccc(Br)c3)CC2)cn1,.,.,5.0%,.,.
COc1ccccc1Cc1c(-c2ccc(OC)c(OC)c2)nc2c(C)cc(Br)cn12,-4.3%,?,?,-18.0%,-25.2%
CCN(CC1CCCN(CCc2cccc(F)c2)C1)C(=O)c1cc2ccccc2o1 (centres undefined),-9.3%,?,-27.6%,-30.1%,-4.1%
CCc1ccc(N2CSC3=C(C#N)C(c4cccs4)CC(=O)N3C2)cc1 (centres undefined),0.0%,i,.,22.2%,-25.1%
Cc1sc(NC(=O)c2ccco2)c(C(c2ccc(F)cc2)N2CCN(C)CC2)c1C (centres undefined),15.8µM*,i,.,0.8%[11.3 µM],11.2µM*
Cc1c(OCC(=O)OC(C)C)ccc2c(-c3ccccc3)cc(=O)oc12,.,.,-26.4%,.,.
CC(C)(C)OC(=O)NCCCCCc1cn([C@@H](CO)C(=O)NCCCCCCCCCCC(=O)N2CCN(C(=O)OC(C)(C)C)CC2)nn1,?,11.2µM*,1.3%,15.8µM*,-46.5%
C[C@@H]1CN([C@@H](C)CO)C(=O)c2cc(Br)cnc2O[C@@H]1CN(C)Cc1ccc(Oc2ccccc2)cc1,?,25.1µM*,-11.3%,-37.9%,-35.0%
CCOC(=O)c1ccc(N2C(=O)c3[nH]nc(-c4ccccc4)c3C2c2ccc(CC)cc2)cc1 (centres undefined),11.2µM*,.,?,?,11.2µM*
CCOc1ccc(S(=O)(=O)NCCc2sc(-c3ccc(C)cc3)nc2C)cc1,?,.,1.7%,.,-34.8%
CCN(CC)C(CNC(=O)Nc1ccc(C(=O)N2CCCCCC2)cc1)c1ccsc1 (centres undefined),.,.,-23.7%,.,.
CCOC(=O)C(C)NC(=O)NCCC1CCN(C(=O)Nc2cccc(Cl)c2)CC1 (centres undefined),.,.,2.1%,.,.
Cc1cc(-c2ccc(S(=O)(=O)Nc3ccc(Cl)cc3C)cc2)on1,12.6µM*,.,?,.,-30.8%
CC(C)OCCCN1C(=O)c2[nH]nc(-c3ccccc3O)c2C1c1ccccc1F (centres undefined),10µM*,.,7.5%,.,-47.1%
COc1cc(/C=C2/C(=O)NN(c3ccc(Cl)cc3)C2=O)ccc1OC(=O)c1ccco1,0.0%,i,8.91µM*,-8.0%,-6.0%
COc1ccc(/C=N/NC(=O)c2nc(-c3ccccc3)n(-c3ccccc3)n2)c(O)c1,0.0%,i,6.6%,3.98µM*,-5.2%
O=C(Nc1cccc(Cl)c1)C1CCCC1,.,.,11.7%,.,.
CC(=O)N1CCN(C(=O)c2ccc3nc(C)c(C)nc3c2)CC1,.,.,-20.2%,.,.

# Compound activity as filed in PubChem BioAssay.
